A selection: hits, their analogues and other compounds. The true share with any hit is near 3.9%.
ATXN viability: cell viability loss in ATXN counter-screen; Potency, µM (top dose mostly 56.7 µM), actives largely listed as cytotoxic; hit rate 0.49% among 400,000; S2 cells (HEK-293 line with an ATXN2-luciferase reporter) viability, CellTiter-Fluor protease fluorescence, 24 h; AID 651635; also: nearly all actives have a fitted effect of over 40% in size
HepG2 viability: counter-screen for TGF-b inhibitors: cytotoxicity in HepG2 cells. HepG2 CAGA-GFP viability, ATP luminescence, 18 h. Potency, µM (doses to about 46.1 µM), for inactives: at the top dose activity change, negative = cytotoxicity, actives largely listed as cytotoxic. hit rate 0.76% among 410,000
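CellTiter-Glo luminescence gave cytotoxicity after 18 hours at 37 degrees C. The cells were HepG2 CAGA-GFP in 1% FBS DMEM, stimulated with 500 pg/mL TGF-beta after compound addition. %Activity was normalised to no-cell wells (complete cell-killing) and DMSO (no toxicity), and curves were fitted and classified.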
TGFb inhibitor: blocks TGF-b signaling; hit rate 1.2% among 410,000; HepG2 CAGA-GFP TGF-b/SMAD3 reporter, GFP fluorescence, 18 h; TGF-beta stimulated, 500 pg/mL final; Potency, µM (doses to about 46.1 µM), for inactives: top-dose activity, negative = inhibition, hits mostly inhibitors; also: % is scaled to controls: 0 for no effect and ±100 for the full control effect; nearly all actives have a fitted effect of over 65% in size
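HEPG2 CAGA-GFP cells (1000/well, DMEM with 1% FBS) were pre-incubated 2 h at 37 degrees C, given compound by pin tool, then stimulated with TGF-beta at 500 pg/mL final for 18 h before per-cell GFP fluorescence imaging.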
HT1080 IDH1KD tx: HT-1080 IDH1 knockdown cell toxicity (counter line); HT-1080 IDH1 knockdown viability, ATP luminescence, 48 h; AID 686971; hit rate 2% among 360,000; Potency, µM (highest dose often 46.1 µM), for the others: at the top dose activity, negative = toxicity, hits mostly cytotoxic;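 also: 0% = DMSO wells and -100% = cell-free medium wells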
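CellTiter-Glo luminescence after 48 h compound exposure at 37 degrees C of IDH1-knockdown HT-1080 cells in 5% FBS RPMI. %Activity scaled between DMSO wells and cell-free media wells, with curves fitted and assigned curve classes.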
HT1080-NT tox: kills 2HG-producing HT-1080-NT fibrosarcoma cells | HT-1080-NT fibrosarcoma viability, CellTiter-Glo ATP luminescence, 48 h | Potency, µM (titrated, usually from 46.1 µM), for inactives: at the top dose activity, negative = less viability, actives largely listed as cytotoxic | hit rate 1.6% among 360,000 | AID 686970;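 also: NT is the 2HG producing partner of a matched IDH1 knockdown line; 0% = DMSO-treated cells and -100% = media-only wells without cells; nearly all actives have a fitted effect of over 55% in size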
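HT-1080-NT; 750 cells/well; 5% FBS RPMI; 48 h compound, 37 degrees C; CellTiter-Glo luminescence; curve fitting and curve-class assignment.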
ATXN2 expr inh: inhibitors of ATXN2 expression; HEK-293 ATXN2-luciferase reporter, luminescence, 24 h; AID 1745845; Potency, µM (doses to about 57 µM), inactives show at the highest dose activity change, negative = inhibition, most hits filed as inhibitors; hit rate 0.72% among 360,000; also: % is scaled to controls: 0 for no effect and ±100 for the full control effect; nearly all actives have a fitted effect of over 55% in size
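qHTS (up to 57 uM final) was run with 24 h compound exposure of reporter cells at 37 °C. Each well was multiplexed: SteadyGlo luminescence measured ATXN2-luciferase expression after a fluorogenic Gly-Phe-AFC viability readout (25 uM final).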
The depositor's hits bear a star; i = inactive; ? = inconclusive; . = not tested or not shown; [ ] = dose if it differs, or a comment. Calls follow the shape of the dose curve; as a rule, active = well fitted curve in the direction sought with a large enough effect; inconclusive = small, poorly fitted or top-dose-only effect, or another doubt; inactive = no such curve, though single readings can be large; an effect the other way counts as inactive or inconclusive. Potency is read from the fitted curve at half-maximal effect.

SMILES	ATXN viability	HepG2 viability	TGFb inhibitor	HT1080 IDH1KD tx	HT1080-NT tox	ATXN2 expr inh
COc1cc(NC(=O)c2cccc3c(-c4cccnc4)coc23)cc(OC)c1OC	?	-22%	3%	-14%	?	11µM*
CC(=O)NC1CCSC1=O (configuration not stated)	i	.	.	.	.	7%
CN(C)CCc1c[nH]c2cccc(O)c12	i	.	.	.	.	?
O=C1OC(CCN2CCCCC2)OC1(c1ccccc1)c1ccccc1 (configuration not stated)	i	.	.	.	.	-4%
COc1ccc(C(c2nnnn2-c2ccc3c(c2)OCCO3)N2CCC(n3c(=O)[nH]c4ccccc43)CC2)cc1 (configuration not stated)	?	-2%	?	15µM*	18µM*	-2%
C[C@@H]1CN([C@@H](C)CO)C(=O)CCCn2nncc2CO[C@@H]1CN(C)C(=O)Nc1ccc(N2CCCCC2)cc1	i	9%	2%	3%	-6%	11%
COc1ccc(CC2NCCc3cc(OC)c(OC)cc32)cc1OC (configuration not stated)	.	.	.	.	.	-10%
COc1ccc(C(=O)N/N=C/C23CC[C@@H](O)CC2(O)CC[C@@H]2[C@@H]3CCC3(C)C(C4=CC(=O)OC4)CCC23O)cc1 (some centres not stated)	i	-33%	-6%	?	?	.
Cc1c(C=O)c2ccccc2n1Cc1ccccc1F	i	-40%	1.1µM*	-4%	-19%	-18%
O=c1[nH]c2ccccc2n1C1CCN(Cc2ccc(-c3nc4ccc(F)cc4nc3-c3ccccc3)cc2)CC1	?	.	.	?	21µM*	?
COC(=O)C1=C(c2cc3ccccc3o2)C[C@@H]2CC[C@H]1N2C(=O)N1CCCC1	i	-21%	?	0%	4%	-20%
Cc1cccc(CN2CCCC(C(=O)c3cccc(OC(C)C)c3)C2)n1 (configuration not stated)	32µM*	-52%	?	-3%	3%	.
COc1cccc(Nc2nc(C(N)Cc3ccc(F)cc3)cs2)n1 (configuration not stated)	?	-73%	?	15µM*	23µM*	25µM*
CCCCCn1c(N)c(C(=O)NCCN2CCOCC2)c2nc3ccccc3nc21	i	-72%	?	18µM*	16µM*	-32%
CC(C)Cn1c(=O)c(C(=O)Nc2ccccc2S(N)(=O)=O)c(O)c2ccccc21	i	-23%	?	?	?	?
COc1cc(NC(=O)c2cc3cc4ccc(C)cc4nc3o2)cc(OC)c1OC	?	-16%	-27%	.	.	?
CCOc1ccc(-c2nc(CSCC(=O)NCCc3ccc(OCC)c(OCC)c3)c(C)o2)cc1	32µM*	-16%	-17%	.	.	20µM*
Cc1ccc(C2CC3CCC(C2)N3Cc2ccccc2F)cc1 (configuration not stated)	i	-5%	-1%	15µM*	?	-9%
CC(=O)OC1CC[C@]2(C#N)[C@H]3CC[C@]4(C)[C@H](C5C=CC(=O)O5)CCC4(O)C3CCC2(O)C1 (some centres not stated)	?	10µM*	-26%	15µM*	26µM*	.
COc1ccc2nc(N3CCN(C(=O)CS(=O)(=O)c4ccc(C)cc4)CC3)sc2c1	.	-9%	?	.	.	.
CC1=NCCc2c1[nH]c1cc(O)ccc21	.	0%	141%	-12%	18%	2%
CCc1ccc(-n2c(=O)c3sc4ccccc4c3n(CC(=O)NC3CCCC3)c2=O)cc1	?	-2%	1%	.	.	0%
CC(C)CC[C@@H](O)[C@](C)(O)C1CC[C@@]2(O)C3=CC(=O)[C@@H]4C[C@@H](O)[C@@H](O)C[C@]4(C)C3CC[C@]12C (some centres not stated)	i	-12%	2%	9%	?	-1%
COc1ccc(-[n+]2c(-c3ccccc3)cc(-c3ccccc3)cc2-c2ccccc2)cc1	?	-36%	?	7.3µM*	8.2µM*	?
NC(Cc1ccc(Cl)cc1)c1csc(Nc2ccccn2)n1 (configuration not stated)	?	-106%	?	?	23µM*	22µM*
SMILES	ATXN viability	HepG2 viability	TGFb inhibitor	HT1080 IDH1KD tx	HT1080-NT tox	ATXN2 expr inh
CCn1c(C)c(C(=O)NCCc2ccccc2)c2cc(OC)ccc21	i	18%	3%	-11%	-1%	5%
CCCCCCn1c(N)c(C(=O)NCCN2CCOCC2)c2nc3ccccc3nc21	i	-89%	16µM*	?	?	-15%
CCOC(=O)[C@]12Cc3cc(C)ccc3[C@H]1N(Cc1ccccc1)C(=O)c1ccccc12	?	-21%	10µM*	-22%	-3%	?
CC(=O)OC1C(O)C(C)OC(OC2C(OC(=O)C3CCC4C(C3)OC3(CC(OC(=O)/C=C/c5ccccc5)C(C)CO3)C43CO3)OC(C)C(O)C2OC(C)=O)C1O (configuration not stated)	?	4%	?	0.065µM*	0.13µM*	0.21µM*
Cc1ccc(/C=C2\C(=O)NC(=S)N(c3ccc(F)cc3)C2=O)s1	?	6%	-22%	?	?	?
O=S(=O)(F)Cc1ccccc1	.	.	.	.	.	30%
C/C=C(\C)C(=O)N[C@@H](c1ccccc1)[C@@H](O)C(=O)O[C@H]1C[C@@]2(O)[C@@H](OC(=O)c3ccccc3)C3[C@](C)(C(=O)[C@H](O)C(=C1C)C2(C)C)[C@@H](O)C[C@H]1OC[C@@]31OC(C)=O (some centres not stated)	?	2%	4%	0.0058µM*	0.041µM*	-16%
Cc1c(C(=O)NCc2ccc3c(c2)OCO3)cnn1-c1ncc2c(n1)-c1ccccc1CC2	i	.	.	.	.	.
CN(C)c1ccc(/C=C/c2cc[n+](C)c3ccccc23)cc1	6µM*	-70%	7.1µM*	7.3µM*	?	?
O=C(c1ccccc1Cl)N1CCC(c2nc3ccccc3s2)CC1	?	-19%	?	.	.	0%
Cc1ccc(NC(=O)Nc2cc3c(cc2N2CCCCC2)n(C)c(=O)n3C)cc1Cl	i	-9%	?	.	.	-18%
CC(=O)NCC(N)C(=O)c1ccc(C)cc1 (configuration not stated)	.	.	.	-2%	-2%	.
